Assay results reported in PubChem BioAssay AID1347076 (National Center for Advancing Translational Sciences (NCATS), 2019).
The campaign covered roughly 400,000 compounds. About 13,000 (3.2%) were called active. Not shown: some 18% with an inconclusive outcome. Calls follow the shape of the dose curve; as a rule, active = well fitted cell-killing curve with a large enough effect; inconclusive = small, poorly fitted or top-dose-only effect, or effect the other way; inactive = flat fitted curve, though single readings scatter. For the sample, actives were picked, then their nearest neighbours and some compounds at random.

Assay: qHTS assay for MDR1-selective chemotherapeutics: Primary screen using the drug-selected MDR subline cells KB-V1; also: nearly all actives have a fitted effect of over 60% in size
Conditions: KB-V1 MDR cells viability, CellTiter-Glo, 72 h; series mostly up to 46.1 µM; activity change, negative = cytotoxicity: at the top concentration
Description: A prime difficulty in effectively treating cancer is the development of cellular resistance to multiple structurally unrelated anticancer drugs, a phenomenon known as multidrug resistance (MDR). […] Numerous strategies to overcome P-gp-mediated MDR have been explored, including the design of drugs that evade recognition and efflux, and development of inhibitors to block efflux and restore drug accumulation. […] An alternative approach is to exploit resistance by identifying drugs that target MDR cells over the non-resistant parental cells from which they were selected. […] The development of MDR1-selective agents represents a new strategy for resolving multidrug resistance, as it remains a long-standing clinical challenge for cancer chemotherapy.
Our goal is to identify compounds that selectively kill P-gp-expressing MDR cells. We will identify MDR1-selective compounds by comparing toxicity of compounds in the screening library against parental, drug-naive (KB-3-1) adenocarcinoma cells as well as their drug-selected MDR sub-line (KB-V1). The differential toxicity of compounds against these two cell lines will be used to identify MDR1-selective compounds, whose cytotoxicity is potentiated, rather than diminished, by P-gp expression. This assay will be utilized to conduct a quantitative high-throughput screen (qHTS) in collaboration with the NIH Chemical Genomics Center to identify selective agents, and probe hits arising from the screen will be validated using secondary assays and characterized through a well-established follow-up research program. This screen was run against the entire NCGC library collection of about 400,000 compounds.
NIH Molecular Libraries Probe Production Network [MLPCN]
NIH Chemical Genomics Center [NCGC]
PI: Michael Gottesman, National Cancer Institute, NIH
Briefly, 5 microL of media containing either KB-V1 cells (columns 1-2, 4-48) are dispensed into Greiner white, treated solid-bottom 1536-well assay plates (media-only control is added to column 3). Compounds are then transferred via Kalypsys pin tool equipped with 1536-pin array (10 nL slotted pins, V&P Scientific, San Diego, CA). Following addition of compound, the plates are incubated at 37 degrees C for 72 hours. CellTiter-Glo (2.5 µL/well) is then added, and the plates are read in a ViewLux reader (Perkin-Elmer, clear luminescence filter, 1 second exposure, 1x binning) following a 10 minute incubation. All cells are dispensed in DMEM phenol-red free media containing 10% FBS.
Library plates were screened starting from the lowest and proceeding to the highest concentration. Vehicle-only plates, with DMSO being pin-transferred to columns 5-48, will be inserted uniformly at the beginning and the end of each library in order to monitor and record any shifts in the background, which can be affected by reagent dispensers or loss in enzyme activity over time. Screening data will be corrected, normalized, and concentration-effect relationships will be derived by using publicly-available NCGC, NCATS curve fitting algorithms (http://ncgc.nih.gov/pub/openhts).
% is scaled to controls: 0 for no effect and ±100 for the full control effect; potency is read from the fitted curve at half-maximal effect.

Row | SMILES | Potency | activity change, negative = cytotoxicity
1 | CC(=O)NC1=NN(C(C)=O)C(C)(c2ccc(C)cc2)S1 (configuration not stated) | – | -0.422% (inactive)
2 | COc1cc(C#Cc2ccc3cc(CCCO)oc(=O)c3c2)cc(OC)c1 | 3.66 µM (active) | –
3 | C=CCN1CCN(c2ccncc2S(=O)(=O)N2CCN(C)CC2)CC1 | – | -1.22% (inactive)
4 | O=C(OCc1cc(=O)n2nc(C3CC3)sc2n1)c1ccccc1Cl | – | 5.45% (inactive)
5 | Cn1c(=O)c2c(nc(NCc3ccccc3)n2CC(N)=O)n(C)c1=O | – | -8.35% (inactive)
6 | COc1cccc(C(O)c2nc(-c3ccc(C)c(C)c3)cs2)c1 (configuration not stated) | – | -4.18% (inactive)
7 | CN(C)C(=O)c1cccc(-c2cnc3c(NC=O)cc(-c4ccc(C(=O)N5CCOCC5)cc4)cn23)c1 | – | 1.7% (inactive)
8 | CC(C)Sc1oc(-c2cccs2)nc1S(=O)(=O)c1ccc(Cl)cc1 | – | -19.7% (inactive)
9 | CN(C)c1ccc(/C=C/C=C/c2ccnc3ccccc23)cc1 | 6.51 µM (active) | –
10 | CC1=C(C(=O)N(C)C)CC(CC(=O)NCCN2CCOCC2)C(=O)N1Cc1ccccc1 (configuration not stated) | – | -5.99% (inactive)
11 | Cn1ncc([N+](=O)[O-])c1C(=O)Nc1cc(Cl)ccc1Cl | – | -28.7% (inactive)
12 | O=S(=O)(c1ccc2c(c1)OCCO2)N1CCc2ccccc21 | – | 0% (inactive)
13 | CC1=C(C(=O)NC2CC(C)(C)Cc3c2cnn3-c2ccc(C)cc2)OCCO1 (configuration not stated) | – | -14.9% (inactive)
14 | CCOc1ccc(NC(=O)Nc2cc(C)ccc2OC)cc1 | 14.6 µM (active) | –
15 | O=C(Nc1ccccc1N1CCN(c2ccccc2)CC1)c1cccc(F)c1 | 11.6 µM (active) | –
16 | Fc1ccc2c(c1)C(c1cccnc1)=NNC(c1cccs1)=N2 | 11.6 µM (active) | –
17 | CCOc1ccc2[nH]c(=S)sc2c1 | – | -0.715% (inactive)
18 | CC1CC(=O)Nc2ccccc2N1S(=O)(=O)c1cccs1 (configuration not stated) | – | -8.08% (inactive)
19 | CCCNC(=O)C1(C)CCN(Cc2ccc(Cl)c(Cl)c2)C1 (configuration not stated) | – | 0% (inactive)
20 | COc1cc(CNCCSc2nnnn2C)ccc1OCc1ccc(Cl)cc1Cl | – | 0% (inactive)
21 | CCCCCCN1C[C@@H](O)[C@H](n2cc(COC(=O)c3ccccc3)nn2)C[C@@H]1c1ccc(Cl)cc1 | – | -19.6% (inactive)

Row | SMILES | Potency | activity change, negative = cytotoxicity
22 | O=c1[nH]c(CN2CCN(S(=O)(=O)c3ccc4c(c3)OCCO4)CC2)nc2sc3c(c12)CCCC3 | – | 1.37% (inactive)
23 | COc1cc(OC)c(NC(=O)c2nc(-c3ccncc3)no2)cc1Cl | – | 7.86% (inactive)
24 | COC(=O)c1ccc(CSc2nc3ccccc3c(=O)n2-c2cccc(OC)c2)o1 | – | 3.77% (inactive)
25 | Cc1nc(C(F)(F)F)ccc1C(=O)N1CCC1(C)C(=O)NS(=O)(=O)c1ccc(F)cc1F (configuration not stated) | – | 4.73% (inactive)
26 | Cc1ccn(CC(=O)NC2CCCN(Cc3ccccc3F)C2)n1 (configuration not stated) | – | -2.26% (inactive)
27 | O=C(Nc1ccc2c(c1)OCCO2)C1c2ccccc2OCC(=O)N1Cc1ccccn1 (configuration not stated) | – | 0% (inactive)
28 | Cc1ccc(CNC(=O)CCNS(=O)(=O)c2ccc3c(c2)oc(=O)n3C)cc1 | – | 0.743% (inactive)
29 | CCN(CC(=O)Nc1ccc(OC)cc1)C(=O)c1ccc(=O)n(Cc2ccccc2)n1 | 18.4 µM (active) | –
30 | C[C@@H]1Cn2cnc(C(=O)Nc3ccc(CNC(=O)OC(C)(C)C)cc3)c2C(=O)N1 | – | -13.1% (inactive)
31 | CCCC12CN3CC(CCC)(CN(C1)C3c1c[nH]c3ccc(OC)cc13)C2=O (configuration not stated) | – | 2.68% (inactive)
32 | O=C(C1CCN(S(=O)(=O)c2ccc(Br)s2)CC1)N1CCN(c2ccccc2)CC1 | – | -3.73% (inactive)
33 | COc1ccc(Cn2c(=O)oc3ccccc32)cc1 | – | 1.97% (inactive)
34 | O=[N+]([O-])c1ccc2[nH]c3c(c2c1)CCCC3O (configuration not stated) | 20.6 µM (active) | –
35 | O=[N+]([O-])c1ccc(S(=O)(=O)N2CCN(c3nc(-c4ccccc4)nc4ccccc34)CC2)cc1 | – | 0% (inactive)
36 | C/C(=N\NC(=O)CSc1nc2ccccc2c(=O)n1-c1ccccc1C)c1cccs1 | 2.31 µM (active) | –
37 | CCCCC[C@@H]1C=C(C(=O)OCC)[C@H](c2ccccc2)N1S(=O)(=O)c1ccc(C)cc1 | – | -28.5% (inactive)
38 | O=C(OCc1ccc(Br)cc1)c1cccc(-c2nnc(-c3ccccc3)o2)c1 | 9.2 µM (active) | –
39 | Cc1ccc(S(=O)(=O)N2CC[C@H]3[C@@H](C2)C(=O)C[C@@H](c2ccccc2)N3S(=O)(=O)c2ccc(C)cc2)cc1 | – | 9.68% (inactive)
40 | O=C(CNS(=O)(=O)c1ccccc1)N1CCN(C(=O)c2ccco2)CC1 | – | 6.15% (inactive)
41 | COC(=O)[C@]12CCCCC=C1N(Cc1cccc3ccccc13)C(=O)[C@H](CC(=O)N1CCOCC1)C2 | – | -6.11% (inactive)
42 | Cc1onc(NC(=O)c2ccc([N+](=O)[O-])o2)c1Br | – | 0% (inactive)

Row | SMILES | Potency | activity change, negative = cytotoxicity
43 | Cc1cccc(-c2nnc(SC(C)C(=O)Nc3ccccc3)n2C)c1 (configuration not stated) | – | 0% (inactive)
44 | CC(=O)Nc1ccc(NC(=O)CSCc2cnn(-c3ccccc3)c2-n2cccc2)cc1 | – | -13.4% (inactive)
45 | Cc1ccc(NC(=O)COC(=O)CN2CCSC2=O)cc1F | – | 23.3% (inactive)
46 | CN(Cc1ccccc1)C(=O)CSc1nc2ccccc2[nH]1 | – | -16% (inactive)
47 | COCCCn1c(=O)/c(=C/c2ccccc2OC(C)C)s/c1=C(\C#N)C(=O)Nc1ccc(C(=O)O)cc1 | – | -5.04% (inactive)
48 | CCN(CC)C(=O)C1=C(C)N(Cc2ccc(F)cc2)C(=O)C(CC(=O)NC2CCCC2)C1 (configuration not stated) | – | 0% (inactive)
49 | COc1cc(OC)c2c(-c3cccc(-c4cccc(N)c4)c3)cc(=O)oc2c1 | 7.31 µM (active) | –
50 | CCCCCc1c(-c2ccc(OC)c(OC)c2)ncn1CCc1ccccc1OC | 14.6 µM (active) | –
51 | CSC1=NN(c2ccccc2)CN(c2ccccc2)N1C | – | -10.4% (inactive)
52 | Cc1ccc(C=O)cc1Cl | – | -14.5% (inactive)
53 | Cc1nn(-c2ccccn2)c2c1C(c1ccncc1)C1=C(CC(C)(C)CC1=O)N2 (configuration not stated) | – | -6.62% (inactive)
54 | Cc1cccc(CC(=O)Nc2cccc(-c3cn4cccnc4n3)c2)c1 | – | 11.6% (inactive)
55 | O=S(=O)(N1CCOCC1)N1CCN(c2ccccc2F)CC1 | – | -16.5% (inactive)
56 | Cc1ccc(OCCCCN2CCCCC2)c(Br)c1 | 16.4 µM (active) | –
57 | Nc1cc(=O)c2[nH]cnc2[nH]1 | – | 11.3% (inactive)
58 | CN1CCN(C(=O)c2ccc(-c3cc4nc(NCc5cccnc5)n(C)c(=O)c4s3)cc2)CC1 | – | -13.5% (inactive)
59 | O=C(Nc1cccc2cccnc12)c1ccc2sc([C@H]3C[C@H](O)[C@@H](CO)O3)nc2c1 | – | 2.51% (inactive)
60 | COc1ccccc1CNC(=O)C1CCN(c2nc3ccccc3o2)CC1 | – | -16.6% (inactive)
61 | CN(C)c1ccc(C(CNS(=O)(=O)c2cc(F)ccc2F)N2CCOCC2)cc1 (configuration not stated) | – | 4.28% (inactive)
62 | COC(=O)c1c(C)[nH]c(C(=O)NCCc2ccc(S(N)(=O)=O)cc2)c1C | – | 4.06% (inactive)
